The campaign covered roughly 39,000 compounds. About 3,300 (8.5%) were called active. Only a selection was taken, and actives are over-represented in it overall.
Test system: HepG2
Test: cytotoxicity call (relative viability < 0.9)
Conditions: 10 µM

SMILES | cytotoxicity call
C[C@@H]1CCCCO[C@H](CN(C)CC2CC2)[C@H](C)CN([C@@H](C)CO)C(=O)c2cc(NC(=O)Nc3cccc4ccccc34)ccc2O1 | inactive
C[C@@H]1CN([C@H](C)CO)C(=O)Cc2cc(NC(=O)C3CCCCC3)ccc2O[C@@H]1CN(C)Cc1ccc(C(=O)Nc2ccccc2N)cc1 | active
Cc1noc(C)c1S(=O)(=O)Nc1ccc2c(c1)C(=O)N([C@H](C)CO)C[C@@H](C)[C@@H](CN(C)Cc1ccccc1)O2 | inactive
CCS(=O)(=O)N1C[C@]2(CN(Cc3cccc(c3)Cl)[C@@H](CO)c3c2c2ccc(cc2n3C)OC)C1 | inactive
Cc1noc(C)c1NC(=O)Nc1cccc2c1O[C@@H](CN(C)Cc1ccc(C(=O)Nc3ccccc3N)cc1)[C@@H](C)CN([C@H](C)CO)C2=O | inactive
O=C1NCc2ccccc21 | inactive
Cc1noc(C)c1NC(=O)N(C)C[C@H]1OCCCC[C@@H](C)Oc2ccc(NS(=O)(=O)c3ccccc3)cc2C(=O)N([C@@H](C)CO)C[C@@H]1C | inactive
CC(=O)OCC1=C(C(=O)O)N2C(=O)[C@@H](NC(=O)CSc3ccncc3)[C@H]2SC1 | inactive
COc1cccc(NC(=O)N2C[C@H](O)COC[C@@H]3O[C@@H](CC(=O)NCc4ccccc4F)CC[C@H]32)c1 | inactive
COc1cccc(S(=O)(=O)N(C)C[C@H]2Oc3ncc(C#CCC(C)C)cc3C(=O)N([C@@H](C)CO)C[C@H]2C)c1 | inactive
COc1ccc(NC(=O)Nc2ccc3c(c2)C(=O)N([C@H](C)CO)C[C@@H](C)[C@H](CN(C)S(C)(=O)=O)O3)cc1 | active
COc1ccc(CN(C)C[C@@H]2OCCCC[C@H](C)Oc3ccc(NC(=O)C4CCCCC4)cc3C(=O)N([C@@H](C)CO)C[C@H]2C)cc1 | active
C[C@@H]1CN([C@@H](C)CO)C(=O)c2cc(NS(=O)(=O)c3ccc(F)cc3)ccc2O[C@@H]1CN(C)Cc1ccc(Oc2ccccc2)cc1 | active
Nc1ccc([C@@H](O)[C@@H](O)CO)cc1 | inactive
C[C@@H]1CCCCO[C@H](CN(C)Cc2ccc(C(F)(F)F)cc2)[C@H](C)CN([C@@H](C)CO)C(=O)c2cc(NC(=O)C3CCCCC3)ccc2O1 | active
O=c1ccn([C@H]2O[C@H](CO)[C@@H](O)[C@@H]2O)c(=S)[nH]1 | active
O=C(C[C@H]1C[C@@H]2c3cc(NC(=O)C4CCOCC4)ccc3O[C@@H]2[C@@H](CO)O1)NCc1ccc(Cl)cc1 | inactive
OC[C@H]1O[C@@H](n2cnc3c(N[C@@H]4CCOC4)ncnc32)[C@H](O)[C@@H]1O | inactive
C[C@@H]1CN([C@H](C)CO)C(=O)c2cc(-c3cccc(C(=O)N(C)C)c3)cnc2O[C@H]1CN(C)S(=O)(=O)c1ccc(F)cc1 | inactive
COCCN1C[C@H]2[C@H](OC)CCN(S(=O)(=O)c3cn(C)cn3)[C@H]2C1 | inactive
C[C@@H]1CN([C@@H](C)CO)C(=O)c2cc(NC(=O)Nc3ccc(C(F)(F)F)cc3)ccc2O[C@H]1CN(C)Cc1ccncc1 | active
C[C@@H]1CCCCO[C@@H](CN(C)Cc2ccc(F)cc2)[C@H](C)CN([C@@H](C)CO)C(=O)c2cc(NC(=O)Nc3ccccc3)ccc2O1 | inactive
C[C@@H]1CCCCO[C@H](CN(C)Cc2ccc(C(=O)O)cc2)[C@H](C)CN([C@H](C)CO)C(=O)c2cc(NC(=O)Nc3cccc4ccccc34)ccc2O1 | inactive
O=C(O)Cn1nnnc1-c1ccc(F)cc1 | inactive

SMILES | cytotoxicity call
COc1ccc2c(=O)cc(-c3ccccc3)oc2c1OC | inactive
C[C@@H]1CN([C@H](C)CO)C(=O)c2c(c3ccccc3n2C)-c2ccccc2CO[C@@H]1CN(C)Cc1ccc2c(c1)OCCN2C | active
CN(C)C(=O)c1cc2c(c(-c3cccc(/C=C/c4ccccc4)c3)n1)[C@H](CCO)N([S@@](=O)C(C)(C)C)C2 | inactive
CCSC(=S)N[C@H]1CCS(=O)(=O)C1 | inactive
COc1ccc(S(=O)(=O)N(C)C[C@H]2Oc3ccc(N(C)C)cc3CC(=O)N([C@@H](C)CO)C[C@H]2C)cc1 | inactive
Cc1ccc(S(=O)(=O)N(C)C[C@@H]2Oc3ccc(NC(=O)NC(C)C)cc3CC(=O)N([C@@H](C)CO)C[C@H]2C)cc1 | inactive
Cc1noc(C)c1S(=O)(=O)Nc1ccc2c(c1)C(=O)N([C@H](C)CO)C[C@H](C)[C@@H](CN(C)C)OCCCC[C@H](C)O2 | inactive
O=C1CN(S(=O)(=O)Cc2ccccc2)C[C@@H]2[C@H](c3ccc(C#Cc4ccc(F)cc4)cc3)[C@@H](CO)N12 | inactive
C[C@H](CO)N1C[C@H](C)[C@H](CN(C)S(=O)(=O)c2cccs2)OCCCC[C@H](C)Oc2ccc(NC(=O)NC3CCCCC3)cc2C1=O | inactive
C[C@H](CO)N1C[C@H](C)[C@H](CN(C)S(=O)(=O)c2cn(C)cn2)Oc2ccc(NC(=O)Cc3cn(C)c4ccccc34)cc2CC1=O | inactive
COc1ccc(NC(=O)Nc2cccc3c2O[C@@H](CN(C)Cc2ccc(C(=O)Nc4ccccc4N)cc2)[C@@H](C)CN([C@H](C)CO)C3=O)cc1 | inactive
OC[C@@H]1CC[C@@H]2O[C@H](CCc3ccc(C#Cc4ccccc4)cc3)[C@@H](n3cc(-c4ccccc4)nn3)C[C@@H]2O1 | active
C[C@H](CO)N1C[C@H](C)[C@@H](CN(C)Cc2ccc(Cl)c(Cl)c2)OCCCC[C@H](C)Oc2ccc(NC(=O)Nc3ccccc3)cc2C1=O | active
COc1ccc(NC(=O)Nc2ccc3c(c2)C(=O)N([C@@H](C)CO)C[C@H](C)[C@@H](CN(C)Cc2ccc(C(F)(F)F)cc2)OCCCC[C@H](C)O3)cc1 | inactive
NC(=O)CN1CCCCCC1=O | inactive
C/N=C1\S[C@@H](CC(=O)NC(C)C)C(=O)N1C | inactive
CC(C)NC(=O)Nc1ccc2c(c1)C(=O)N([C@@H](C)CO)C[C@H](C)[C@@H](CN(C)S(=O)(=O)c1cn(C)cn1)OCCCC[C@H](C)O2 | inactive
C[C@@H]1CCCCO[C@H](CN(C)S(C)(=O)=O)[C@@H](C)CN([C@@H](C)CO)C(=O)c2cc(NC(=O)Nc3ccc(C(F)(F)F)cc3)ccc2O1 | inactive
NNC(=O)c1cccc(C(F)(F)F)n1 | inactive
C[C@@H]1CCCCO[C@H](CN(C)C(=O)c2ccccc2)[C@H](C)CN([C@@H](C)CO)C(=O)c2cc(NC(=O)Nc3ccc(C(F)(F)F)cc3)ccc2O1 | active
Cc1ccc(S(=O)(=O)N(C)C[C@H]2Oc3cc(C#Cc4ccncc4)ccc3S(=O)(=O)N([C@@H](C)CO)C[C@@H]2C)cc1 | active
C[C@@H]1CN([C@H](C)CO)C(=O)c2cccc(NC(=O)c3nc4ccccc4s3)c2O[C@H]1CN(C)Cc1ccc(C(F)(F)F)cc1 | inactive
Nc1ncn([C@@H]2C[C@H](O)[C@@H](CO)O2)c(=O)n1 | inactive
CC(C)CC#Cc1cnc2c(c1)C(=O)N([C@H](C)CO)C[C@@H](C)[C@@H](CN(C)C(=O)c1ccc3c(c1)OCO3)O2 | inactive

SMILES | cytotoxicity call
COc1cc([C@H]2OC[C@@H]3[C@H]2CO[C@H]3c2cc(OC)c(O[C@@H]3O[C@H](CO)[C@@H](O)[C@H](O)[C@H]3O)c(OC)c2)cc(OC)c1OC | inactive
COCC(=O)Nc1ccc2c(c1)C(=O)N(C)C[C@H](OC)[C@H](C)CN(C(=O)Cc1cccnc1)[C@H](C)CO2 | inactive
C[C@@H]1CN([C@@H](C)CO)C(=O)c2cccc(NC(=O)Nc3cccc4ccccc34)c2O[C@H]1CN(C)C(=O)Nc1ccccc1 | active
CCOC(=O)Cn1cnc2ccccc2c1=O | inactive
COC(=O)c1c(C)cc(OC)cc1O | inactive
C[C@H]1CCCCO[C@@H](CN(C)Cc2ccc3c(c2)OCO3)[C@@H](C)CN([C@@H](C)CO)C(=O)c2cc(NC(=O)Nc3ccc(C(F)(F)F)cc3)ccc2O1 | active
C[C@@H]1CN([C@H](C)CO)C(=O)Cc2cc(NC(=O)C3CC3)ccc2O[C@H]1CN(C)Cc1ccc(Oc2ccccc2)cc1 | inactive
C[C@@H]1CN([C@@H](C)CO)C(=O)c2cccc(NC(=O)C3CCOCC3)c2O[C@H]1CN(C)Cc1ccccc1 | inactive
COc1ccccc1CN1C(=O)c2ccccc2[C@@]2(Cc3ccccc3N(C(C)C)C2=O)[C@@H]1c1ccc(CO)cc1 | inactive
C[C@H]1CCCCO[C@H](CN(C)Cc2ccc(C(F)(F)F)cc2)[C@@H](C)CN([C@@H](C)CO)C(=O)c2cc(NC(=O)c3ccncc3)ccc2O1 | inactive
C[C@@H]1CCCCO[C@@H](CN(C)Cc2ccc3c(c2)OCO3)[C@H](C)CN([C@H](C)CO)C(=O)c2cc(NS(=O)(=O)c3ccc(Cl)cc3)ccc2O1 | active
COCCOC(=O)N1C(=O)[C@@]2(c3ccccc31)[C@H](c1ccc(O)cc1)N1[C@H](c3ccccc3)[C@H](c3ccccc3)OC(=O)[C@H]1[C@@H]2C(=O)N1CCc2cc(OC)c(OC)cc2C1 | inactive
CN1C(=O)c2cc(NC(=O)C3CCOCC3)ccc2OC[C@H]2O[C@H](CC(=O)NCCc3ccncc3)CC[C@@H]21 | inactive
C[C@H](CO)N1C[C@H](C)[C@@H](CN(C)Cc2ccc(-c3ccccc3)cc2)Oc2ccc(NC(=O)Nc3ccc(C(F)(F)F)cc3)cc2C1=O | inactive
Nc1nnc(SC[C@@H](O)CO)s1 | inactive
Cn1c(=O)n2n(c1=O)[C@H](C1CC1)C=C1CN3[C@@H]([C@H](Cc4ccccc4)OC(=O)[C@@H]3Cc3ccc(-n4cc(CCC(=O)NO)nn4)cc3)[C@@H]12 | inactive
O=C(C[C@H]1C=C[C@H](NC(=O)c2ccc3c(c2)OCO3)[C@H](CO)O1)NCc1ccc(Oc2ccccc2)cc1 | inactive
CCNC(=O)C[C@H]1C=C[C@@H](NC(=O)C2CCOCC2)[C@H](CO)O1 | inactive
COc1ccc(CN(C)C[C@H]2Oc3ccc(NC(=O)Nc4ccc(C(F)(F)F)cc4)cc3C(=O)N([C@@H](C)CO)C[C@@H]2C)cc1 | active
NS(=O)(=O)c1ccc(Cl)cc1[N+](=O)[O-] | inactive
C[C@H](CO)N1C[C@H](C)[C@@H](CN(C)Cc2ccc(C(=O)Nc3ccccc3N)cc2)Oc2c(NC(=O)Nc3ccc(C(F)(F)F)cc3)cccc2C1=O | inactive
C[C@@H]1CN([C@@H](C)CO)C(=O)c2cc(NC(=O)NC3CCCCC3)ccc2O[C@@H](C)CCCCO[C@@H]1CN(C)S(=O)(=O)c1ccc(F)cc1 | inactive

Source: the antibiotic and cytotoxicity screens of Wong et al. (2023)
